The target in test [1] is Rho-associated protein kinase 1 (Homo sapiens) (UniProt Q13464). Conditions: at 1 µM.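 Further: reported values are mean percent inhibition of ROCK1.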
Test [2] deals with Rho-associated protein kinase 2 (Homo sapiens) (UniProt O75116). Conditions: at 0.1 µM.
The target is the same in test [3]. To be noted: at 1 µM.
Test [4] deals with Ribosomal protein S6 kinase alpha-1 (Homo sapiens) (UniProt Q15418). To be noted: at 0.1 µM.
For test [5] the target is unchanged. Conditions: at 1 µM.
Test [6] has as its target Ribosomal protein S6 kinase alpha-3 (Homo sapiens) (UniProt P51812). Conditions: at 0.1 µM.
Test [7] has the same target. Conditions: at 1 µM.
Test [8] deals with Ribosomal protein S6 kinase alpha-2 (Homo sapiens) (UniProt Q15349). To be noted: at 0.1 µM.
Ribosomal protein S6 kinase alpha-2 (Homo sapiens), sequence (Q15349 whole entry): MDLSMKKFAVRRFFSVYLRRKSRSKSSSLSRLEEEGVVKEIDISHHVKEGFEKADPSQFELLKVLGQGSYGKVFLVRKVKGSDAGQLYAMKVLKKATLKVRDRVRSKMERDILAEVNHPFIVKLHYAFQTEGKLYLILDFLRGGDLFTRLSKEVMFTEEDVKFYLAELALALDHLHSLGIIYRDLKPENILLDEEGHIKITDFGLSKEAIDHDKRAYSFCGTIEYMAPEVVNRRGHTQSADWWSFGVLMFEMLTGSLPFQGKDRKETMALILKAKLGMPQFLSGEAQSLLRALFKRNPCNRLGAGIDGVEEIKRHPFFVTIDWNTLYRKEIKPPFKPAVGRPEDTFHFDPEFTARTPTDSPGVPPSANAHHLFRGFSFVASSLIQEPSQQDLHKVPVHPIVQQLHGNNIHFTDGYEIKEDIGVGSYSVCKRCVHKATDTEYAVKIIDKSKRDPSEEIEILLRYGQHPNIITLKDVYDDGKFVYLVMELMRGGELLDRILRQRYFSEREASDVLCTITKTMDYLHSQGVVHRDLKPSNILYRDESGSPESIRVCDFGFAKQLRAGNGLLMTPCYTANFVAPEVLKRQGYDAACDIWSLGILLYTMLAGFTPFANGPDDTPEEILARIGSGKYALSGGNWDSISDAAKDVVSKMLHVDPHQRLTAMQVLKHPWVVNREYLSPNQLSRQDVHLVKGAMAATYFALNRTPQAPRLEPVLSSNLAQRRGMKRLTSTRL
The target is the same in test [9]. To be noted: at 1 µM.
The target of test [10] is Ribosomal protein S6 kinase alpha-6 (Homo sapiens) (UniProt Q9UK32). To be noted: at 0.1 µM.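 Further: reported value is the mean inhibition of RSK4, from the GSK PKIS kinase inhibitor screen.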

Ribosomal protein S6 kinase alpha-3 (Homo sapiens), sequence (P51812 whole entry): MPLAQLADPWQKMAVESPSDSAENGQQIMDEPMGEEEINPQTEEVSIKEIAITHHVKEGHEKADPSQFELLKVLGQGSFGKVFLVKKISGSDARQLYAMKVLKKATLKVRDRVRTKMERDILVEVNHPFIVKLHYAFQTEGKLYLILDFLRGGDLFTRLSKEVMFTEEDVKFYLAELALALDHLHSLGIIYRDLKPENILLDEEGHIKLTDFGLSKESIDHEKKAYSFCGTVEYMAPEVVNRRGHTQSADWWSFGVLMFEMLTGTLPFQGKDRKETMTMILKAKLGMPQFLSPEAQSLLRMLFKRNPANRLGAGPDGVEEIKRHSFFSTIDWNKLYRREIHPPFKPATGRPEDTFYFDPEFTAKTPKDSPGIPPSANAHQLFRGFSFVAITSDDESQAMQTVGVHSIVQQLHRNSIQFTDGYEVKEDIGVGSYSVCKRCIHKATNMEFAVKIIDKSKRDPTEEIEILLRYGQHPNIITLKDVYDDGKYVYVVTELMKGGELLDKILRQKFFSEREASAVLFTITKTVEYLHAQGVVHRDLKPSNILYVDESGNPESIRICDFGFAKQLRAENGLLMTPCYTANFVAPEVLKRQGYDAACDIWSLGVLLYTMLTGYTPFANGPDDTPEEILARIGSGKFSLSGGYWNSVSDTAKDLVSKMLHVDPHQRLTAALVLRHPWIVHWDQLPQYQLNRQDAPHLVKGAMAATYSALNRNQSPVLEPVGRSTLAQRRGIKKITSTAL
Rho-associated protein kinase 1 (Homo sapiens), sequence (Q13464 2-1354 limits assumed): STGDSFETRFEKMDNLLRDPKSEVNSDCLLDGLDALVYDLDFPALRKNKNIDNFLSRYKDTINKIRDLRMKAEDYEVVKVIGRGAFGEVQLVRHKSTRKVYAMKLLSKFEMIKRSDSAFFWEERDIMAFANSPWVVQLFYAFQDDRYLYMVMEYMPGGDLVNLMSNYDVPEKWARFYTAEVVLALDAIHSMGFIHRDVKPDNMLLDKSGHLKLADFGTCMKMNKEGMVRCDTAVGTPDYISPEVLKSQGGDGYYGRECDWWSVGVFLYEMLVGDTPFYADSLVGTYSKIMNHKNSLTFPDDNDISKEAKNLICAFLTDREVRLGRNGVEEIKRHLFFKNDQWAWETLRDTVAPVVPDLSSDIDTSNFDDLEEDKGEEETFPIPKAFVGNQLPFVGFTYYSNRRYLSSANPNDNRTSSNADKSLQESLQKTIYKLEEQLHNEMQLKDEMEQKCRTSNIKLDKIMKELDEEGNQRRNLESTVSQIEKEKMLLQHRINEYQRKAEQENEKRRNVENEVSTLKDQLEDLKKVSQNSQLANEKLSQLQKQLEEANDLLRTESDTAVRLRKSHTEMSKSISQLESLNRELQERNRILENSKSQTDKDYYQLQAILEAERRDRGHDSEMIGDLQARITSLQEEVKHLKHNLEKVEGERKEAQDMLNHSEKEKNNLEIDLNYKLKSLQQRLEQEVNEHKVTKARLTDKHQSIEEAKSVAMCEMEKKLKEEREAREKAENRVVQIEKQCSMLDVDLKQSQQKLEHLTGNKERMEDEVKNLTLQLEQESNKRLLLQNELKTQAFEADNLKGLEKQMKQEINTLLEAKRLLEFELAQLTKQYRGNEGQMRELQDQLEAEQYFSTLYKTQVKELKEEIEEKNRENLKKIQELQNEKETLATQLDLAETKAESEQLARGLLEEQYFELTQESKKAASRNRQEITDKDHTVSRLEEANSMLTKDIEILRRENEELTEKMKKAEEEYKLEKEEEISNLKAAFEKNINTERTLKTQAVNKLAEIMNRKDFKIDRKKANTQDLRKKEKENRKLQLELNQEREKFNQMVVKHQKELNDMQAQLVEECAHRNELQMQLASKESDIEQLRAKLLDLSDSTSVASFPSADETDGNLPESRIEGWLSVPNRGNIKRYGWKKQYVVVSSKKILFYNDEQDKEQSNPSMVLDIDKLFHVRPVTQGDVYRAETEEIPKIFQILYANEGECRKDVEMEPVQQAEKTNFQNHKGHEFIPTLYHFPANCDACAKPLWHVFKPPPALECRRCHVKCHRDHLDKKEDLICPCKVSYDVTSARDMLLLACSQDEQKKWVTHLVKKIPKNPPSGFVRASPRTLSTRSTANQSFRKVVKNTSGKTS
Ribosomal protein S6 kinase alpha-1 (Homo sapiens), sequence (Q15418 whole entry): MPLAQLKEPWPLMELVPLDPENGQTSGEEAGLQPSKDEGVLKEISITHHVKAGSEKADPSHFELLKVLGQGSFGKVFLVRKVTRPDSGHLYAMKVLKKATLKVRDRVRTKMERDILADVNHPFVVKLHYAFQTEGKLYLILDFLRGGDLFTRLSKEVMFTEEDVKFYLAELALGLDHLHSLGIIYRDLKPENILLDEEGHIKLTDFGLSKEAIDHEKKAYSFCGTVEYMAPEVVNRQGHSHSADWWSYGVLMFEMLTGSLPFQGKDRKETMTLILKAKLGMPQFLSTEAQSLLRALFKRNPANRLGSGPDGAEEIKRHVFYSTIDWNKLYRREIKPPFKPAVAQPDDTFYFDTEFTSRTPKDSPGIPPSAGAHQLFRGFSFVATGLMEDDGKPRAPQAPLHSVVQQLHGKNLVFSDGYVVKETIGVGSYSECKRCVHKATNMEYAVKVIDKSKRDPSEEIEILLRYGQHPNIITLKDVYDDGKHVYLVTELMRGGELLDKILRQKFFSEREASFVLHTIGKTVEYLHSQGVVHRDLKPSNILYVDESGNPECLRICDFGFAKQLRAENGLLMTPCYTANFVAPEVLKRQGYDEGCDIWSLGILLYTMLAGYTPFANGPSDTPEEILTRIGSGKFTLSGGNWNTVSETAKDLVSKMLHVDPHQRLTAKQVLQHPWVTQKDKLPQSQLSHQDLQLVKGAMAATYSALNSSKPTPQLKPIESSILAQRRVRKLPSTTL
Rho-associated protein kinase 2 (Homo sapiens), sequence (O75116 whole entry, looked up): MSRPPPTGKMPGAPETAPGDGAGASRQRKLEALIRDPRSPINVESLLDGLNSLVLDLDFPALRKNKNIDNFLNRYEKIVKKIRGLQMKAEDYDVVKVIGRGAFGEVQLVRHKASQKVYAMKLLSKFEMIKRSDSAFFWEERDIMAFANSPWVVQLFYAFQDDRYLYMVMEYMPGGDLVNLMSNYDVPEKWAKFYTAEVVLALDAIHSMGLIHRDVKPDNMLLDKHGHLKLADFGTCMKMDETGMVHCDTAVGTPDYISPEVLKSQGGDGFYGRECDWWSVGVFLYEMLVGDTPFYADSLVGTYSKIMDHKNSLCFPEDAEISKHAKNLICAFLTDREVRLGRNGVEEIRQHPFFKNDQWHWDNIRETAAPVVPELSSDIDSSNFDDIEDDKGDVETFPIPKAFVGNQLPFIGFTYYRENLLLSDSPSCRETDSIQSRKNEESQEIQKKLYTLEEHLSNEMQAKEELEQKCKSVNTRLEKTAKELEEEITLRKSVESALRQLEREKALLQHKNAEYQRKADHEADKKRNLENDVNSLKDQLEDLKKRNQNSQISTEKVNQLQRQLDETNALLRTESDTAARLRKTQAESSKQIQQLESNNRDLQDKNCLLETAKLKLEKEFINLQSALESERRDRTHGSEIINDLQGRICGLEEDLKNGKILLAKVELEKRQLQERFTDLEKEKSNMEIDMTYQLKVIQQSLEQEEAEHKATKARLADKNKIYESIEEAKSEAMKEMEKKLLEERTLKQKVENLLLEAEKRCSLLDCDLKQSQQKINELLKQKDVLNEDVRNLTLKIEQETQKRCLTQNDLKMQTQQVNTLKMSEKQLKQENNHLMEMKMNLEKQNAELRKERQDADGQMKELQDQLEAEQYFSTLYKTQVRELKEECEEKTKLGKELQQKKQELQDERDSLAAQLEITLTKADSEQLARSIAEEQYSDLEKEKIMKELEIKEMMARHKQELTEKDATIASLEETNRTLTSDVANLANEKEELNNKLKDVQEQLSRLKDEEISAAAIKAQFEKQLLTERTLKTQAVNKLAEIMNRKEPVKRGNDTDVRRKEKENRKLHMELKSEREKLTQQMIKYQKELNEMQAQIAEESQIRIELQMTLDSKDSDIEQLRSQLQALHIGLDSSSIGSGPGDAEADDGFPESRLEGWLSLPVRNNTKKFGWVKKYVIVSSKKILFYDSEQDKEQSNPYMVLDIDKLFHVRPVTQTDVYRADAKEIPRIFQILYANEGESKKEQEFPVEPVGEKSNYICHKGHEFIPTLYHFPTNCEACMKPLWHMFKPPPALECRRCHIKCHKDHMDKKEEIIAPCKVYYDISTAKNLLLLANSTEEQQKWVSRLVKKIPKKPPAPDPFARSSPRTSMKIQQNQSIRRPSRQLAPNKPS

Broadly, the inhibition is the drop in the measured response relative to a control, in per cent. In the case of `CS(=O)(=O)CCNCc1coc(-c2ccc3ncnc(Nc4ccc(OCc5ccccc5)cc4)c3c2)c1`, the inhibition in test [1] is 1.33%; in test [2], 1.66%; in test [3], 1.35%; in [4] it was 2.08%; in test [5], 2.82%; in [6], 2.71%. The inhibition was 3.03% in test [7], 3.38% in test [8], 3.14% in test [9] and 2.43% in [10].

For the compound `CCNC(=O)O[C@H]1CN[C@H](C#Cc2cc3ncnc(Nc4ccc(OCc5cccc(F)c5)c(Cl)c4)c3s2)C1`, the inhibition in [1] was 1.95%; in [2], 2.86%; in [3], 0.32%; in test [4] it was 1.32%; in test [5], 0.05%; in test [6], -0.04%. The inhibition in [7] is -1.01%; in [8], 1.63%; in test [9], 0.86%; in [10] it was 1.4%.

As for `Cc1ccc2c(-c3ccnc(Nc4ccccc4)n3)c(-c3ccc(F)cc3)nn2n1`, the inhibition in test [1] was determined as 1.37%; in [2] it was 2.77%; in test [3] it was 2.45%; in [4], 1.84%; in test [5], 4.63%; in test [6] it was 0.24%. In addition, the inhibition in [7] stood at 0.63%; in test [8] it was 2.02%; in test [9], 2.16%; in [10] it was 0.84%.

Turning to `Cc1ccc(O)cc1Nc1ccnc2cc(-c3ccccn3)ccc12`, the inhibition in test [1] is 3.92%; in test [2] it was 2.07%; in test [3], 0.33%; in test [4] it was 1.44%; in [5], 0.51%; in test [6] it was 0.48%. The inhibition in [7] was -0.99%; in test [8], 1.68%; in [9], 2.66%; in test [10], 0.21%.

For `c1cc(-c2cnn3nc(N4CCOCC4)ccc23)nc(NC2CC2)n1`, the inhibition in test [1] came to 5.25%; in [2] it was 2.62%; in test [3], 10.7%; in test [4], 2.23%; in test [5], 8.38%; in [6] it was 0.87%. For the same compound, the inhibition amounted to 6.33% in [7], 1.86% in test [8], 5.06% in test [9] and 0.29% in test [10].

On to `CC(C)(CO)CNC(=O)c1ccc2c(c1)/C(=N/Nc1ccc(S(N)(=O)=O)cc1)C(=O)N2`, for which the inhibition in [1] was 5.01%; in test [2], 0.95%; in test [3], 10.3%; in test [4], 0.63%; in test [5], 3.49%; in test [6] it was 0.73%. The inhibition in [7] amounted to 4.41%; in test [8], 0.48%; in [9], 6.29%; in [10], 1.62%.

In the case of `COc1cc(Nc2nccc(Nc3ccc4c(C)n[nH]c4c3)n2)cc(OC)c1OC`, the inhibition in [1] was 7.47%; in test [2] it was 1.83%; in [3], 12.1%; in test [4], -0.21%; in [5], -0.01%; in test [6] it was 1.04%. Further, the inhibition turned out to be 0.03% in test [7], 0.87% in test [8], 0.74% in test [9] and 1.26% in test [10].

With `Fc1ccc(-c2nn3ccccc3c2-c2ccncc2)cc1`, the inhibition came to 4.95% in [1]; 5.66% in [2]; 3.03% in test [3]; 1.48% in test [4]; 4.42% in test [5]; 1.87% in test [6]. Moreover, the inhibition in test [7] turned out to be 3.24%; in [8] it was 0.67%; in [9], 1.19%; in [10], 1.1%.

With `COc1ccc(-c2cc3c(N)ncnc3o2)cc1`, the inhibition came out at 1.74% in [1]; 0.73% in test [2]; 1.85% in [3]; 1.04% in [4]; 0.11% in test [5]; 1.43% in test [6]. Also, the inhibition in test [7] was 2.31%; in [8], -0.65%; in test [9], 0.29%; in test [10] it was -0.28%.

For the compound `N#Cc1c(NC(=O)CN2CCOCC2)sc2c1CCCC2`, the inhibition in test [1] stood at 0.87%; in [2] it was 5.37%; in test [3], 3.55%; in test [4] it was 2.13%; in test [5], 3.62%; in test [6], 1.56%. Further, the inhibition worked out at 0.9% in test [7], 1.89% in test [8], 1.68% in test [9] and 1.4% in test [10].

As for `COc1cccc(-c2c[nH]c3c(N/N=C/c4ccncc4)ncnc23)c1`, the inhibition in test [1] is 7.68%; in test [2], 3.52%; in test [3], 11.7%; in [4], 2.76%; in test [5], 7.19%; in [6], 1.21%. In addition, the inhibition was determined as 7.47% in test [7], 2.28% in test [8], 11.7% in test [9] and 1.63% in test [10].

Take `COc1cc(/C=N/Nc2ncnc3[nH]ncc23)ccc1O`: the inhibition in [1] worked out at 5.67%; in test [2] it was 4.64%; in test [3], 13.9%; in [4], 1.89%; in test [5], 11.3%; in test [6] it was 2.74%. The inhibition in test [7] was 11.7%; in [8] it was 1.62%; in test [9], 9.77%; in test [10], 2.97%.

Regarding `COc1ccc(-c2cc(-c3c[nH]nc3-c3ccccn3)ccn2)cc1`, the inhibition in test [1] came out at 4.3%; in test [2], 4.88%; in test [3] it was 7.92%; in test [4], 2.73%; in test [5] it was 6.34%; in [6], 1.84%. Moreover, the inhibition is 4.06% in [7], 2.82% in test [8], 4.07% in test [9] and 1.53% in test [10].

For the compound `FC(F)(F)c1cccc(-c2nn3ncccc3c2-c2ccnc(Nc3ccc4c(c3)OCCO4)n2)c1`, the inhibition was 2.47% in test [1]; 0% in [2]; 1.32% in [3]; 1.14% in [4]; 5.1% in [5]; -0.79% in test [6]. For the same compound, the inhibition in test [7] is -1.39%; in [8] it was 1.2%; in test [9], 2.46%; in [10] it was 1.4%.

Turning to `Fc1ccc(-c2nn3ncccc3c2-c2ccnc(Nc3ccc4c(c3)OCCO4)n2)cc1`, the inhibition stood at 1.7% in [1]; 1.49% in test [2]; 2.36% in test [3]; 1.15% in [4]; 4.94% in [5]; 0.37% in test [6]. Also, the inhibition in test [7] amounted to 1.36%; in test [8] it was 2.3%; in test [9] it was 4.22%; in test [10], 2.06%.
